Sampled rows, rich in hits. Any-hit rate of the full collection: about 1.2%.
RGS7-Gao = regulators of human RGS7-Galphao interaction; AID 1439; Multiplexed bead flow cytometry, RGS7-Galphao binding; actives lie on both sides; 220,000 tested, 0.35% active; binding response (% of control), % at 10 µM; P09471; in the data active = binding response below about 49% or above about 150%; inconclusive = no clear call, values can overlap the other calls; inactive = in between;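 note: fluorescent Galphao held in activated GDP-AlF4 state binding bead-coupled RGS7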
Target sequence (P09471 whole entry, looked up): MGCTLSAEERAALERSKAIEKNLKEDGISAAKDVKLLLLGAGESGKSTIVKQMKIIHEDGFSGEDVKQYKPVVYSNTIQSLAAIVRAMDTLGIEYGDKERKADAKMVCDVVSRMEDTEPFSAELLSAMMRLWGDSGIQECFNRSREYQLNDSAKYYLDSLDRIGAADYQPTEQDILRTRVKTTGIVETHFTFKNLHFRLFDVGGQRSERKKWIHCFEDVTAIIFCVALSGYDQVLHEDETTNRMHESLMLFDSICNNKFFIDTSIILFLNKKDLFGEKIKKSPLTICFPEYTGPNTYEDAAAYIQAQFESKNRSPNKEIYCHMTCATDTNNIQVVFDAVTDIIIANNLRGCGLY
RGS16-Gao = modulates binding between human RGS16 and Galphao | O15492+P09471 | bead-based flow cytometry RGS16-Galphao binding, fluorescence; actives lie on both sides | binding response (% of control), % at 10 µM | 220,000 tested, 0.38% active | AID 1441;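 note: Galphao activated by GDP with aluminum fluoride before binding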
Avidin fluor = compound fluoresces at 488/530 nm on avidin beads; compound fluorescence 488/530 nm, flow cytometry; stronger effect = higher value; fluorescence (KMESF) at 10 µM; 220,000 tested, 0.38% active; in the data active = fluorescence above about 47
RGS4-Gao reg = modulates binding of RGS4 to human Galphao; P09471; Multiplexed bead flow cytometry; actives lie on both sides; binding response (% of control), % at 10 µM; 220,000 tested, 0.33% active; AID 1415; in the data active = binding response below about 49% or above about 150%; inactive = in between;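 note: fluorescent Galphao activated with aluminum fluoride binding bead-coupled RGS4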
RGS8-Gao reg = modulates binding of RGS8 to human Galphao. 220,000 tested, 0.34% active. multiplexed bead flow cytometry; actives lie on both sides. response (percent of control binding), % at 10 µM; in the data active = response below about 60% or above about 140%; inactive = in between;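 note: Galphao activated as the GDP aluminium fluoride complex binding bead-coupled RGS8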
GSH fluor = compound fluoresces at 488/530 nm on GSH beads; GSH beads flow cytometry, compound fluorescence 488/530 nm; stronger effect = higher value; fluorescence (KMESF) at 10 µM; 190,000 tested, 0.25% active; AID 1776; in the data active = fluorescence above about 89;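 note: glutathione beads carrying GST-tagged Bcl family fusion proteins plus one bare bead set; values are compound well signal with DMSO vehicle wells as background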
RGS-Gao = modulates binding between human RGS4 and Galphao; RGS4–Galpha-o binding response, % at 10 µM; multiplexed bead flow cytometry, RGS–Galpha-o binding; 1,600 tested, 99% active; shares compounds with RGS16-Gao;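 note: fluorescently labeled Galpha-o bound to GDP with aluminium fluoride binding biotinylated RGS beads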
Target sequence (P09471 whole entry, looked up): as above
Target sequence (P49798 whole entry, looked up): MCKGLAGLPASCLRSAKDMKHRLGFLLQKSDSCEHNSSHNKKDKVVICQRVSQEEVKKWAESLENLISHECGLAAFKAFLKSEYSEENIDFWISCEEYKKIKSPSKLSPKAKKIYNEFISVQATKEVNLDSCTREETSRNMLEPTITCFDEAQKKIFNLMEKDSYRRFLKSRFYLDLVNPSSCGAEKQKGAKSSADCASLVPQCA
Biotin-avidin = interferes with biotinylated probe binding to avidin beads; streptavidin beads, fluorescein-biotin binding, flow cytometry; shares compounds with RGS16-Gao; inhibition, % at 10 µM; 1,700 tested, under 10 active;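 active = inhibition above 50%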;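 note: median green fluorescence of gated singlet beads compared with DMSO control wells; 0% = DMSO wells and 100% = complete loss of bead fluorescence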
RGS8-Gao single = confirmation of regulators of human RGS8-Galphao interaction; binding response (% of control), % at 10 µM; bead-based flow cytometry RGS8-Galphao binding, fluorescence; actives lie on both sides; shares compounds with RGS16-Gao; AID 1836; 1,700 tested, 3% active; in the data active = binding response below about 72% or above about 130%; inactive = in between;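 note: Galphao activated as GDP AlF4 complex before binding bead RGS8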
RGS7-Gao confirm = RGS7-Galphao interaction regulation, single point confirmation | shares compounds with RGS16-Gao | 1,700 tested, 7.8% active | bead-based flow cytometry RGS7-Galphao binding; actives lie on both sides | response (percent of control binding), % at 10 µM; in the data active = response below about 75% or above about 130%; inactive = in between;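 note: fluorescent Galphao activated with GDP and aluminum fluoride binding bead-coupled RGS7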
RGS16-Gao single = confirmation of regulators of human RGS16-Galphao interaction; shares compounds with RGS16-Gao; bead-based flow cytometry, RGS16-Galphao binding; actives lie on both sides; response (% of control binding), % at 10 µM; 1,700 tested, 4% active; in the data active = response below about 74% or above about 130%; inactive = in between;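 note: Galphao activated as the GDP aluminium fluoride complex binding bead-coupled RGS16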
RGS4-Gao single = confirmation of regulators of human RGS4-Galphao interaction; shares compounds with RGS16-Gao; RGS4-Galphao binding, multiplexed bead flow cytometry; actives lie on both sides; binding response (% of control), % at 10 µM; 1,700 tested, 4% active; AID 1840; in the data active = binding response below about 74% or above about 130%; inactive = in between
RGS19-Gao conf = RGS19-Galphao interaction regulation, single point confirmation. shares compounds with RGS16-Gao. bead-based flow cytometry RGS19-Galphao binding; actives lie on both sides. response (percent of control binding), % at 10 µM. 1,700 tested, 5% active; in the data active = response below about 50% or above about 160%; inactive = in between;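 note: 100% = no compound control and 0% = blank background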
* = called active by the depositor; ? = inconclusive; . = no result given; [ ] = remark or other dose. Unless noted, the rule behind the calls is not given here.

SMILES	RGS7-Gao	RGS16-Gao	Avidin fluor	RGS4-Gao reg	RGS8-Gao reg	GSH fluor	RGS-Gao	Biotin-avidin	RGS8-Gao single	RGS7-Gao confirm	RGS16-Gao single	RGS4-Gao single	RGS19-Gao conf
O=C(NN1CCCCC1)c1ccc(COc2ccc(Cl)cc2)cc1	87	100	10	97	96	13	.	.	.	.	.	.	.
CN=c1scc(C)n1/N=C/c1ccc(O)c(O)c1O	53	30	6	64	48*	8	64*	-2	71*	57*	64*	77	29*
O=C(Nc1cccnc1)OC1CCCC1	105	108	25	103	105	56	.	.	.	.	.	.	.
CC1(C)CC(C2N3CC4(C)CN2CC(C)(C3)C4=O)CCO1 (stereo unspecified)	119	278	12	115	147*[activator]	22	115*	0	101	103	104	103	94
O=S(=O)(NCCNS(=O)(=O)c1ccc(F)cc1)c1ccc(F)cc1	97	95	8	102	103	41	.	.	.	.	.	.	.
CCN(CCCNC(=O)CN(C)S(=O)(=O)c1cccc2nsnc12)c1cccc(C)c1	.	.	.	.	.	39	.	4	104	103	101	101	106
CCOC(=O)c1c(CSc2ccccc2)n(C)c2ccc(O)c(CN3CCOCC3)c12	?	100	11	96	100	14	.	.	.	.	.	.	.
FC(F)Oc1ccccc1/C=N/n1cnc2ccccc21	99	98	10	97	98	16	.	.	.	.	.	.	.
O=C(CS(=O)(=O)c1ccccc1)Nc1ccc(N2CCOCC2)cc1	97	100	7	101	99	17	.	.	.	.	.	.	.
CN(C)C(=O)CSc1nc2ccc(N3C(=O)c4ccccc4C3=O)cc2s1	?	109	5	107	102	.	.	.	.	.	.	.	.
OC1(c2ccc3c(c2)OCO3)CCN(Cc2ccc(F)cc2)CC1	?	100	9	105	105	.	.	.	.	.	.	.	.
CC(C)N(NC(=O)c1cccc2ccccc12)C(C)C	147	175*[activator]	23	144	151*[activator]	11	144*	1	102	103	98	100	103
O=C(O)c1nccnc1C(=O)NCCc1c[nH]c2ccccc12	?	101	12	101	102	9	.	.	.	.	.	.	.
Cc1ccc(NC(=O)CN2C(=O)S/C(=C\C(=O)Nc3ccc(Cl)cc3)C2=O)cc1	75	8.0*	7	79	79	5	79*	2	104	95	105	99	91
COC(OC)c1ccnc(-c2ccc(OC(=O)c3cccs3)cc2)n1	?	13*	0	23*	15*	11	.	1	103	102	103	104	98
CCCc1nc2ccc(NC(=O)NCCC(=O)OCC)cc2c(=O)n1Cc1ccc(Cl)cc1	85	8.6*	3	89	69	16	89*	0	103	100	103	102	103
Cc1ccc(OCc2nnc(SCC(=O)Nc3ccc4c(c3)OCO4)n2C)cc1	98	93	11	94	99	66	.	.	.	.	.	.	.
CC(C)CCn1cnc2c(oc3nc4c(cc32)CCCC4)c1=O	?	96	6	97	95	.	.	.	.	.	.	.	.
Cc1cc(F)ccc1NCc1cc2c(cc1[N+](=O)[O-])OCO2	88	-41*	2	84	89	63	84*	1	88	85	87	88	95
O=C(NC(Cc1ccccc1)C(=O)NCc1ccccn1)c1ccco1 (stereo unspecified)	.	.	.	.	.	29	.	-1	100	100	101	101	81
CC(C)c1nc2oc3c(NCCO)ncnc3c2c2c1COC(C)(C)C2	?	96	9	93	98	.	.	.	.	.	.	.	.
Cc1ccc(NC(=O)CSCC#N)cc1	91	93	8	90	93	5	.	.	.	.	.	.	.
NC(=O)CSc1nnc(-c2ccc(S(=O)(=O)N3CCCCC3)cc2)n1-c1ccccc1	111	335*[activator]	11	125	114	17	125*	1	106	98	106	105	105
COC(=O)C[N+](C)(C)CC#Cc1ccccc1	98	82	10	101	96	3	.	.	.	.	.	.	.
COC(=O)c1c(NC(=O)CCNCc2ccco2)sc2c1CCC2	?	105	6	101	100	.	.	.	.	.	.	.	.
SMILES	RGS7-Gao	RGS16-Gao	Avidin fluor	RGS4-Gao reg	RGS8-Gao reg	GSH fluor	RGS-Gao	Biotin-avidin	RGS8-Gao single	RGS7-Gao confirm	RGS16-Gao single	RGS4-Gao single	RGS19-Gao conf
CCCC(=O)Nc1ccc(-c2nc3cc(C)ccc3o2)cc1	101	100	10	102	101	30	.	.	.	.	.	.	.
CCOC(=O)C1CCCN(C(=O)C(C)Oc2ccc(Cl)cc2Cl)C1 (stereo unspecified)	102	105	7	101	102	38	.	.	.	.	.	.	.
CCOc1cc(N2CCCC2)ccc1[N+](=O)[O-]	102	100	5	97	100	10	.	.	.	.	.	.	.
N#Cc1c(-c2ccccc2)nc(SCC(=O)N(c2ccccc2)c2ccccc2)[nH]c1=O	51	6	3	77	50*	20	77*	1	105	101	104	100	108
C=CCn1c(C(CCCC)CC(C)O)n[nH]c1=S (stereo unspecified)	85	-9.0*	5	84	67	9	84*	0	91	88	87	90	55
O=C(CSc1nnc(CCCO)n1-c1ccccc1)NCCc1ccccc1	16*	0.4*	-1	22*	8.7*	28	.	-1	108	107	109	103	118

From PubChem BioAssay
